Screening data from PubChem BioAssay.
PLCg1 inh: PLC-gamma1 (human) inhibition, primary screen; P19174; purified PLC-gamma1, fluorogenic substrate, fluorescence; inhibition, % at 12.2 µM; 370,000 tested, 0.84% active; AID 720700; in the data active means inhibition above about 9.5%
Target sequence (P19174 whole entry, looked up): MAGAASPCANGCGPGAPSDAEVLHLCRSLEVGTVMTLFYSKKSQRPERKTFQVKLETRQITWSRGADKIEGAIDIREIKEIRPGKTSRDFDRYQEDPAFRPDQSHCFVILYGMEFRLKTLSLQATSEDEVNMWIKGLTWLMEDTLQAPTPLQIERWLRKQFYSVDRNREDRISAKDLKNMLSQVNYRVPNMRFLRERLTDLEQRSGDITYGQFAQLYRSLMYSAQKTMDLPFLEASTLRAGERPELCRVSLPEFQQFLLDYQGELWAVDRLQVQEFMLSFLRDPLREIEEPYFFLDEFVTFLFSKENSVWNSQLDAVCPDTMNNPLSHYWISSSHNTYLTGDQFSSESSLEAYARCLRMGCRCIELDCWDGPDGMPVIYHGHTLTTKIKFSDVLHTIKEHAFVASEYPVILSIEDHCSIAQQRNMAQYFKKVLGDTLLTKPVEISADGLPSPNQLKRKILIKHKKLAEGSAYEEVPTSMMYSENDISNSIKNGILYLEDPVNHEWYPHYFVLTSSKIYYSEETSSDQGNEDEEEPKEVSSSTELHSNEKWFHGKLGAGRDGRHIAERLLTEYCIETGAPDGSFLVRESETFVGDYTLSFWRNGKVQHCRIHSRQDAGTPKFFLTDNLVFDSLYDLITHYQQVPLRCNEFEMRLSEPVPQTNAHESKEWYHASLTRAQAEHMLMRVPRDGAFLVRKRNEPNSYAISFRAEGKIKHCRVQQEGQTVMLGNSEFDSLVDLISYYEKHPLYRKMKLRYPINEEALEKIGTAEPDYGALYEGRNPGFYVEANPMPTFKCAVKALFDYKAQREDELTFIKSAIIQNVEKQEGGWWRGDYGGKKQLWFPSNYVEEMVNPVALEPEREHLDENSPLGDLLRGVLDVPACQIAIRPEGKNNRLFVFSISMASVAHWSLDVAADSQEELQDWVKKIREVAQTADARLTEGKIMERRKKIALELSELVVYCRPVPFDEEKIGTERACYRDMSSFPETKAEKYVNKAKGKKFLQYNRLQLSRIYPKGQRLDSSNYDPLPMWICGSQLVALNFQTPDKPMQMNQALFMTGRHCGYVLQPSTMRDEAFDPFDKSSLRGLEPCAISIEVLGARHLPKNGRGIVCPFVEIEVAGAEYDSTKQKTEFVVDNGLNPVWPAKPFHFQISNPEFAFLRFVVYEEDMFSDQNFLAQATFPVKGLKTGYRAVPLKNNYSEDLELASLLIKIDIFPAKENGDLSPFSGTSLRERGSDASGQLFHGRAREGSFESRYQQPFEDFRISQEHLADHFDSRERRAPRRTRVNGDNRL
ADAM17 inh: inhibits human ADAM17; P78536; AID 720648; recombinant ADAM17, EDANS/DABCYL FRET peptide cleavage; 370,000 tested, 0.83% active; inhibition, % at 6.95 µM;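 active means inhibition above the mean of compounds lying between control limits plus 3 SD, set per campaign, cut at about 8.5% in these data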
PLC-beta3 inh: PLC-beta3 (human) inhibition, primary screen. Q01970. Purified PLC-beta3, fluorogenic substrate, fluorescence. inhibition, % at 12.2 µM. 370,000 tested, 0.18% active. AID 720704
ADAM10 inh: inhibitors of human ADAM10; O14672; recombinant ADAM10, EDANS/DABCYL FRET peptide cleavage, 3 h; inhibition, % at 7 µM; 370,000 tested, 0.62% active;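 active means inhibition above a per-campaign cutoff equal to the mean of compounds falling between control-based bounds plus 3 SD, cut at about 20% in these data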
KLK7 zymogen act: activators of human kallikrein-7 zymogen; purified proKLK7, EDANS-DABCYL substrate fluorescence; 100% is mature enzyme control, 0% vehicle; activation, % at 7 µM; 370,000 tested, 0.9% active;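 active means activation above the mean of all tested compounds plus 3 SD, computed per campaign excluding outliers beyond control limits, cut at about 13% in these data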
PLCg1 ctr: counter-screen for PLC-beta3 inhibitors: inhibitors of human PLC-gamma1; shares compounds with PLCg1 inh; purified PLC-gamma1, fluorogenic substrate, fluorescence; inhibition, % at 12.3 µM; 3,300 tested, 3.1% active; in the data active means inhibition above about 9.5%
PLCb3 confirm: confirmation of human PLC-beta3 inhibitors; shares compounds with PLCg1 inh; purified PLC-beta3, fluorogenic substrate fluorescence; inhibition, % at 12.3 µM; 3,300 tested, 1% active
Large screens that a line does not name were inactive (follow-up assays come after a bar, where shown). Compounds with a hit are over-represented: about 2.9% of the library has one in this group of screens. Unless noted, no stated cut-off is given here; in the data, active means inhibition above about 11%; inactive means the rest.

COc1ccc(S(=O)(=O)N2CCC(C(=O)NCCN3CCOCC3)CC2)cc1	PLCg1 inh 12.5 | PLCg1 ctr inactive | PLCb3 confirm inactive
O=C(CNC(=O)c1sc2ccccc2c1Cl)OCc1ccccc1	none
CC(=O)c1c(C)cc(C)c(CSc2nnc(-c3ccco3)o2)c1C	none
O=C(Cn1nc(C(F)(F)F)c2c1CCCC2)N1CCOCC1	PLCg1 inh 9.6 | PLCg1 ctr inactive | PLCb3 confirm inactive
CCn1cc(C(=O)N(CCCN2CCOCC2)Cc2ccco2)c(=O)c2ccc(C)nc21	none
COc1ccc(NC(=O)C2Cc3c(-c4cccc(NC(C)=O)c4)ccnc3O2)cn1 (stereo unspecified)	none
NC(=O)C1(N2CCCCC2)CCN(Cc2ccccc2Cl)CC1	PLC-beta3 inh 10.6 | PLCg1 ctr inactive | PLCb3 confirm inactive
CC1CCC(NC(=O)CCN2C(=O)C3CC=CCC3C2=O)CC1 (stereo unspecified)	PLCg1 inh 12.1 | PLCg1 ctr inactive | PLCb3 confirm inactive
c1ccc(N2CCOCCOCCOCCOCC2)cc1	PLCg1 inh 12.1 | PLCg1 ctr inactive | PLCb3 confirm inactive
O=C(COC(=O)CC1c2ccccc2CCN1S(=O)(=O)c1ccc(F)cc1)Nc1ccccc1 (stereo unspecified)	none
CCCN(C(=O)CCNC(=O)Cn1cnc2ccccc2c1=O)c1cccc(C)c1	PLCg1 inh 11 | PLCg1 ctr inactive | PLCb3 confirm inactive
Cc1nc(C(F)(F)F)ccc1C(=O)N1CCCCCC1(C)C(=O)NCC(C)C (stereo unspecified)	PLCg1 inh 15.5 | PLCg1 ctr inactive | PLCb3 confirm inactive
CC(=O)Nc1ccc(NS(=O)(=O)c2cccc3ccccc23)cc1	none
FC(F)(F)c1ccc(NCCc2ccccc2)nc1	none
Cc1ccccc1C(=O)Oc1cccc(Nc2ncnc3ccccc23)c1	none
CS(=O)(=O)N1CCN(c2ccccc2NC(=S)NC(=O)c2ccccc2[N+](=O)[O-])CC1	PLCg1 inh 9.9 | PLCg1 ctr inactive | PLCb3 confirm inactive
COc1ccc(NC(=O)C2CCN(C(=O)c3cccs3)CC2)cc1	PLCg1 inh 9.6 | PLCg1 ctr inactive | PLCb3 confirm inactive
COC(=O)[C@]1(CNC(C)=O)CC(=O)N(Cc2ccc(Cl)cc2)[C@@H]1c1ccc(OC)cc1	PLCg1 inh 10.6 | PLCg1 ctr inactive | PLCb3 confirm inactive
Cc1ccc2cc(CCNC(=O)C3CCCC3)c(=O)[nH]c2c1	PLC-beta3 inh 10.8 | PLCg1 ctr inactive | PLCb3 confirm inactive
O=C(Nc1nccs1)c1ccccc1Br	none
CC(C)NC(=O)c1onc(CSc2ccccn2)c1C(=O)NC(C)C	none
CC(C)(C)N1C(=O)[C@H]2[C@@H](c3ccc(Br)cc3)N3C(=O)N(c4cccc(Cl)c4)C(=O)[C@@]3(Cc3ccccc3)[C@H]2C1=O	PLCg1 inh 10 | PLCg1 ctr inactive | PLCb3 confirm inactive
Cc1nn(-c2ccccc2)c(C)c1N	none
O=C(OCc1cn(Cc2cccc(F)c2)nn1)N1CCCCC1	none
COc1ccc(/C=N/N2C(=O)CN(C(=O)c3ccccc3)C2c2ccc(OC)cc2)cc1 (stereo unspecified)	none
COc1ccc(-n2c(COc3ccccc3)nnc2SCC(=O)Nc2ccc(OCc3ccccc3)cc2)cc1	PLCg1 inh 9.6 | PLCg1 ctr inactive | PLCb3 confirm inactive
Cc1cc(/C=C(\C#N)C(=O)Nc2ccc(Cl)cc2)c(C)n1-c1ccc(N2CCOCC2)c([N+](=O)[O-])c1	PLCg1 inh 13.6 | PLCg1 ctr inactive | PLCb3 confirm inactive
COc1ccc(S(=O)(=O)NCCN2CCOCC2)cc1[N+](=O)[O-]	none
CN1CCN(S(=O)(=O)c2cccc(C(=O)Nc3cccc([N+](=O)[O-])c3)c2)CC1	none
O=C(Cn1nc(C(F)(F)F)c2c1CCCCC2)N1CCOCC1	none
Cc1ccccc1Oc1cc(NC(=O)Cn2cnc([N+](=O)[O-])c2)cc([N+](=O)[O-])c1	none
COC(=O)CSc1nnc2n(C3CCCCC3)c(=O)c3c4c(sc3n12)CCCC4	none
O=c1[nH]c(-c2ccccn2)nc(C(F)(F)F)c1Br	PLCg1 inh 11 | PLCg1 ctr inactive | PLCb3 confirm inactive
COc1ccc(/C=N/OCC(=O)N2CC3(C)CC2CC(C)(C)C3)cc1OC (stereo unspecified)	none
Cc1cc(C)n(-c2nc3ccccc3c(=O)n2OC2CCCCC2)n1	PLC-beta3 inh 14.6 | PLCg1 ctr inactive | PLCb3 confirm inactive
Cc1ccc(OCc2nc(C#N)c(N3CCN(Cc4ccccc4)CC3)o2)cc1	none
Cc1ccc(C(=O)NC(=S)NCC(=O)c2ccccc2)cc1	none
CCOC(=O)c1c(C)[nH]c(C)c1C(=O)CN1C(=O)NC2(CCCCCC2)C1=O	none
CSCCC(NC(=O)C12CC3CC(CC(C3)C1)C2)C(=O)OCC(=O)c1ccc(C)cc1 (stereo unspecified)	PLCg1 inh 11 | PLCg1 ctr inactive | PLCb3 confirm inactive
COc1ccc(/C=C(\NC(=O)c2ccc(OC)cc2)C(=O)Nc2ccccc2C(=O)O)cc1	none
COc1cccc(-c2sc3ccc(OC)cc3c2C#CC2(O)CCCCC2)c1	none
CS(=O)(=O)N1CCN(CC2CC3C=CC2C3)CC1 (stereo unspecified)	PLCg1 inh 10.0 | PLCg1 ctr inactive | PLCb3 confirm inactive
C=CCc1c(C)nc(-c2ccccc2)nc1N/N=C(\C)c1ccc(N)cc1	none
Cc1cc2ncn(C(=O)c3ccc(F)cc3)c2cc1C	none
CCO[C@H]1OC(C(=O)N2CCN(C)CC2)=C[C@@H](c2coc3ccccc3c2=O)[C@@H]1CCCO	none
O=C(c1ccco1)N1CCN(Cc2nnc(-c3ccccc3F)o2)CC1	PLCg1 inh 9.8 | PLCg1 ctr inactive | PLCb3 confirm inactive
CC(=O)c1ccccc1OC(=O)CCN1C(=O)C2C3C=CC(C4CC34)C2C1=O (stereo unspecified)	PLCg1 inh 10 | PLCg1 ctr inactive | PLCb3 confirm inactive
O=C(C1CCC(CNS(=O)(=O)c2cccs2)CC1)N1CCCCC1 (stereo unspecified)	PLC-beta3 inh 16 | PLCg1 ctr inactive | PLCb3 confirm inactive
O=[N+]([O-])c1cc(S(=O)(=O)N2CCOCC2)ccc1N1CCNCC1	none
O=S(=O)(C/C(=C/CO)S(=O)(=O)c1ccccc1)c1ccccc1	PLCg1 inh 9.7 | PLCg1 ctr inactive | PLCb3 confirm inactive
